The values below come from PubChem BioAssay (NCI).

Holding throughout (experiment): NCI-60 one-dose screen, 48 h (100 = growth as untreated, 0 = no growth, -100 = all killed)
Experiment [1] relates to HCT-15 colon. As to conditions: 10 µM.
Experiment [2] concerns HT29 colon. As to conditions: 10 µM.
The test system of experiment [3] is SNB-19 CNS. Particulars: 10 µM.
In experiment [4] the test system is U251 CNS. As to conditions: 10 µM.
Experiment [5] has as its system PC-3 prostate. As to conditions: 10 µM.
Experiment [6] deals with SK-MEL-5 melanoma. Particulars: 10 µM.
Experiment [7] concerns UACC-62 melanoma. Particulars: 10 µM unless noted.
In experiment [8] the test system is LOX IMVI melanoma. Particulars: 10 µM.
Experiment [9] relates to SK-MEL-28 melanoma. As to conditions: 10 µM.
The subject of experiment [10] is SNB-75 CNS. As to conditions: 10 µM.

This is part of a sample that, as a whole, favours compounds with a hit. Of some 83,000 tested, about 20% had one in any assay.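 Cells were grown in 96-well plates and exposed to the test compound at a single concentration for 48 hours; results are reported as percent growth, with values below 10 considered active.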 Unmarked numbers belong to inactive results. Active and inactive are the calls of the source.

Turning to `CCOC(=O)c1[nH]c(C)c(C(=O)O)c1C`, the growth in [1] was 109%; in experiment [2], 105%; in experiment [3], 109%; in experiment [4] it was 107%; in [5], 88.9%; in [6], 108%. In addition, the values for the growth in experiment [7] and in [8] were 107% and 106%, respectively.

On to `O=C(Nc1cc(-c2ccccc2)[nH]n1)c1ccc(Cl)cc1`, for which the growth in experiment [1] is 61.4%; in experiment [2], 67.2%; in [3] it was 65.2%; in experiment [4] it was 70.2%; in [5], 75.9%; in experiment [6], 87.6%. The growth is 79.7% in experiment [7], 89.5% in experiment [8] and 117% in experiment [9].

With `C#CCSc1nnnn1-c1ccc(Br)c(C)c1`, the growth in [1] is 95.4%; in experiment [2], 89.7%; in [3], 86.4%; in [4], 81.8%; in [5], 99.7%; in experiment [6], 88.3%. Besides, the growth was 65.6% in experiment [7], 97.4% in experiment [8] and 124% in experiment [9].

Take `O=C(c1ccc(O)cc1)c1ccc(O)cc1`: the growth is 99.6% in [1]; 106% in [2]; 111% in [3]; 94.1% in experiment [4]; 103% in experiment [5]; 99.3% in experiment [6]. In addition, the growth was 110% in experiment [7], 97.4% in experiment [8] and 110% in experiment [9].

As to `Oc1ccc(N=Nc2ccc(Br)cc2)c(O)c1`, the growth in experiment [1] was 21.2%; in experiment [2], 93.5%; in [3] it was 38.5%; in experiment [4] it was 16.8%; in [5] it was 17%; in [6], 11.1%. For the same compound, the results for the growth in experiment [7], in [8] and in [9] were 39.4%, 51.9% and 51.2%, respectively.

On to `O=C(c1ccccc1)C1CCC1`, for which the growth in [1] was 99.7%; in experiment [2], 85.4%; in [3], 103%; in experiment [4], 76.1%; in experiment [5], 90.4%; in [6], 107%. Further, the growth in [7] was 94%; in experiment [8], 106%.

Take `[O-][N+](=Nc1cccc(Cl)c1)c1cccc(Cl)c1`: the growth in [1] is 78.1%; in experiment [2], 106%; in [3], 100%; in experiment [4] it was 84.1%; in experiment [5], 96.4%; in experiment [6], 95.9%. In addition, the results for the growth in experiment [7], in experiment [8] and in [9] were 87.5%, 97.4% and 113%, respectively.

Consider `COc1ccc2c(NCCCCCCCCNc3c4ccccc4nc4cc(OC)ccc34)c3ccccc3nc2c1`, for which the growth in experiment [2] is -100% (active); in experiment [10] it was -100% (active); in experiment [3] it was -86.7% (active); in experiment [4], -100% (active); in experiment [5], -100% (active); in [6], -100% (active). In addition, the growth was -100% (active) in [7], -98.6% (active) in experiment [8] and -100% (active) in experiment [9].

On to `O=C(CS)Nc1ccc2ccccc2c1`, for which the growth was 75.9% in experiment [1]; 112% in experiment [10]; 101% in experiment [3]; 98% in experiment [4]; 70% in experiment [5]; 91.9% in [6]. Also, the growth in [7] is 94.1%; in experiment [8], 86.7%; in experiment [9] it was 102%.

With `O=c1cc(-c2ccccc2)[nH]c2c1CCCC2`, the growth in experiment [1] is 25%; in experiment [10], -7.33% (active); in [3], 39.4%; in [4] it was 27.9%; in experiment [5], 28.5%; in experiment [6], 7.3% (active). Moreover, the growth in [7] is 35.2%; in [8], 37.4%; in [9], 52.1%.

Regarding `O=c1c2ccccc2c(Br)c(Br)c2ccccc12`, the growth was 98% in experiment [1]; 119% in experiment [10]; 101% in experiment [3]; 91% in [4]; 95.7% in [5]; 109% in experiment [6]. In addition, the growth in [7] is 95.6%; in [8] it was 3.1% (active); in [9], 106%.

As for `CCOc1ccc2[nH]c(=S)sc2c1`, the growth was 108% in experiment [1]; 92% in experiment [10]; 103% in experiment [3]; 106% in experiment [4]; 101% in experiment [5]; 101% in experiment [6]. Also, the figures for the growth in experiment [7], in experiment [8] and in experiment [9] were 104%, 98.6% and 109%, respectively.

As to `COc1cc(OC)c2ccc(=O)oc2c1`, the growth is 96.4% in experiment [1]; 85.3% in experiment [10]; 98.8% in experiment [4]; 100% in experiment [5]; 107% in experiment [6]; 95.5% in experiment [7]. Also, the results for the growth in experiment [8] and in [9] were 96.6% and 115%, respectively.

Take `COc1cc(C(=O)N/N=C/c2cccc([N+](=O)[O-])c2)cc(OC)c1OC`: the growth was 52.1% in [1]; 29.5% in experiment [10]; 69.7% in [3]; 55.6% in experiment [4]; 67.5% in experiment [5]; 19% in experiment [6]. The growth in experiment [7] is 50.5%; in experiment [8], 50.2%; in experiment [9], 62.1%.

`COc1nc(N)nc2c1ncn2C1OC(CO)CC1O` (configuration not stated): the growth is 101% in experiment [1]; 89.7% in experiment [10]; 103% in experiment [3]; 112% in experiment [4]; 99.2% in [5]; 105% in [6]. Further, the growth in experiment [7] is 100%; in experiment [8], 107%; in experiment [9], 108%.

Regarding `Cc1nc2c(ccc3ccccc32)s1`, the growth in experiment [1] was 110%; in experiment [10], 108%; in [3], 107%; in experiment [4], 99.3%; in experiment [5], 99.7%; in experiment [6] it was 112%. Besides, the growth in experiment [7] was 107%; in experiment [8], 98.4%; in experiment [9] it was 105%.

As to `CNc1nc(NC)c2cn[nH]c2n1`, the growth in [1] is 101%; in experiment [10], 91.1%; in experiment [3], 106%; in experiment [5], 91.9%; in experiment [6] it was 97.8%; in experiment [7], 102%. Besides, the growth in [8] was 98.3%; in [9] it was 115%.

In the case of `COC1=CC(=O)c2nc(Cl)ccc2C1=O`, the growth in [1] is 100%; in [10], 48.6%; in experiment [3], 113%; in experiment [4], -42.5% (active); in [5], 21.7%; in experiment [7], 17.4%. Further, the results for the growth in experiment [8] and in experiment [9] were -95.7% (active) and 111%, respectively.

For `O=[N+]([O-])c1cccc(C(F)(F)F)c1`, the growth is 93.8% in experiment [1]; 98.7% in [2]; 104% in experiment [4]; 94.6% in [5]; 107% in experiment [6]; 101% in [7]. In addition, the growth in [8] is 99.7%.

Take `O=c1cc(-c2ccccc2)oc2c1ccc1ccccc12`: the growth is 97.7% in experiment [1]; 71.4% in [10]; 75.5% in experiment [3]; 83.8% in [4]; 84% in experiment [5]; 79.6% in experiment [6]. For the same compound, the growth in experiment [7] was 85.6%; in experiment [8], 89.3%; in [9] it was 99.3%.

As for `CCCC(=O)Nc1ccc2c(c1)CN1C(=O)c3ccccc3C1=N2`, the growth in experiment [1] is 98.3%; in [10], 104%; in [4] it was 98.6%; in experiment [5], 98.6%; in experiment [6], 98.5%; in experiment [7], 100%. The results for the growth in experiment [8] and in [9] were 105% and 111%, respectively.

Consider `CC1(C)Nc2cccc3c(N=Nc4ccc(N=Nc5ccccc5)c5ccccc45)ccc(c23)N1`, for which the growth is 77.5% in [1]; 73% in [10]; 110% in experiment [4]; 89.6% in experiment [5]; 92.9% in [6]; 79.2% in [7]. Moreover, the growth in experiment [8] is 77.6%; in experiment [9] it was 116%.

As to `CC1C(=O)c2ccccc2CC1C(=O)O` (configuration not stated), the growth in experiment [1] was 115%; in [10], 82.2%; in experiment [3] it was 128%; in experiment [4], 97.1%; in [5], 97.6%; in experiment [6], 100%. For the same compound, the growth in experiment [7] was 116%; in experiment [8], 92.4%; in experiment [9], 114%.

On to `CCOC(=O)C(C#N)Cc1ccccc1` (configuration not stated), for which the growth in experiment [2] was 104%; in experiment [10] it was 99.1%; in [3], 100%; in experiment [4], 112%; in experiment [5], 90.2%; in [6], 117%. In addition, the growth in experiment [7] is 111%; in [8], 107%; in experiment [9], 120%.
